Test results as given in PubChem BioAssay AID1729 (National Center for Advancing Translational Sciences (NCATS), 2009).
Results filed as inconclusive are left out. Unmarked numbers belong to inactive results. Active and inactive are the calls of the source. Calls follow the shape of the dose curve; as a rule, active = well fitted curve in the direction sought with a large enough effect; inconclusive = small, poorly fitted or top-dose-only effect, or effect the other way, or another doubt; inactive = no such curve, though single readings can be large or run the other way.

Target: Epidermal growth factor receptor (Homo sapiens) (UniProt P00533)
Test: Assay for Inhibitors of the ERK Signaling Pathway using a Homogeneous Screening Assay: EGFR T790M Kinase Inhibition
Conditions: EGFR T790M kinase biochemical inhibition assay; series mostly up to 21.9 µM; activity change, negative = inhibition: at the top concentration
Source text: qHTS Assay for Inhibitors of the ERK Signaling Pathway using a Homogeneous Screening Assay
NIH Chemical Genomics Center [NCGC]
NIH Molecular Libraries Screening Centers Network [MLSCN]
Assay Submitter (PI): Dr. Wei Zheng, NCGC/NIH
The Ras/extracellular-signal-regulated kinase (ERK) mitogen activated protein (MAP) kinase signaling pathway (ERK1/2 cascade) plays is a key role in transmitting signals from the cell surface to the nucleus (Nishida and Gotoh 1993; Chang and Karin, 2001). The cascade is initiated by the small G-protein Ras, which recruits Raf […], where activation occurs. Alternatively, this pathway can be activated by elevating intracellular cAMP.
Activation of the ERK pathway is essential in increased cell division and cell survival. Sustained and constitutive activation of the ERK pathway, however, has been linked to uncontrolled cell proliferation, increased cell survival, and tumor progression. Thus, the ERK has been as an attractive target for cancer chemotherapy in the past few years (Sebolt-Leopold and Herrera, 2004). Given its physiological and pathological importance, assessment of ERK phosphorylation has been broadly performed in both basic research and drug discovery. Most assays for the measurement of ERK phosphorylation use the antibody-based detection methods, such as western blot and ELISA. These assays require multiple reagent additions with cell wash steps and are not suitable for high-throughput screening.
The current cell-based ERK phosphorylation assay was performed using AlphaScreen platform. AlphaScreen is a two bead-based proximity-dependent chemical energy transfer luminescent assay platform. The assay reagents (ERK SureFire(TM) kit) were supplied from TGR BioSciences (Australia). In the presence of specific antibodies, phosphorylated ERK will bring "donor" and "acceptor" beads to a proximity range (<200 nm), and subsequently lead a chemical luminescent reaction upon exciting donor beads with 680 nm laser. To validate pathway hits from the cell-based assay, enzyme assays consisting of EGFR tyrosine kinase, Raf and MEK were used as a means of deciphering the enzymes of target for the prioritized group of compounds derived from the HEK-293 cell based assay. The compounds were tested against significant members of the ERK signaling pathway EGFR and EGFR mutants (EGFR L858R, EGFR T790M, and EGFR L858R T790M). In order to establish the specificity of the prioritized compounds for EGFR and EGFR mutants, the compounds were also assayed against other important ERK signaling pathway enzymes, c-RAF and MEK-1.
NCGC Assay Protocol Summary:
The HTRF kinase assay (components supplied as kit by Cisbio) was chosen for the EGFR and EGFR mutant enzyme assays that applied the time resolved fluorescence resonance energy transfer (TR-FRET) principle. A peptide substrate is labeled with a biotin that can bind to XL665 labeled streptavidin and the anti-phosphoresidue antibody is labeled with Eu+. Upon phosphorylation of the substrate, the antibody binds to phosphorylated substrate that enables TR-FRET detection in homogenous assay format.
An HTRF Kinease TK assay kit (Cisbio, Bedford, MA) was used to develop the EGFR and EGFR mutant assays (Harbert et al., 2008. Harbert C, Marshall J, Soh S, Steger K. Development of a HTRF Kinase Assay for Determination of Syk Activity. Current Chemical Genomics. 1: 20-26. 2008). EGFR and EGFR mutants were obtained from Invitrogen. The assay buffer was composed of 50 mM HEPES (pH 7.0), 5 mM MgCl2, 5mM DTT, 0.1 % NaN3, 0.1 % BSA and 0.1 mM orthovanadate.
The HTRF assays were preformed according to the HTRF Kinease TK kit. Optimization for each enzyme was preformed in 384 well format (data not included). All reagents were dispensed into 1536 well plates.
(1) Enzyme, […] EGFR at 3 nM final
(2) Compound, 22 nl, Library Compounds in 0.128 to 10 mM titration series or control
(3) Reagent, 1.5 ul 10 uM ATP and 0.25 uM substrate final
(4) Incubation for 30 min, Ambient conditions
[…]

Chain of Epidermal growth factor receptor (Homo sapiens) (P00533 whole entry T790M, looked up): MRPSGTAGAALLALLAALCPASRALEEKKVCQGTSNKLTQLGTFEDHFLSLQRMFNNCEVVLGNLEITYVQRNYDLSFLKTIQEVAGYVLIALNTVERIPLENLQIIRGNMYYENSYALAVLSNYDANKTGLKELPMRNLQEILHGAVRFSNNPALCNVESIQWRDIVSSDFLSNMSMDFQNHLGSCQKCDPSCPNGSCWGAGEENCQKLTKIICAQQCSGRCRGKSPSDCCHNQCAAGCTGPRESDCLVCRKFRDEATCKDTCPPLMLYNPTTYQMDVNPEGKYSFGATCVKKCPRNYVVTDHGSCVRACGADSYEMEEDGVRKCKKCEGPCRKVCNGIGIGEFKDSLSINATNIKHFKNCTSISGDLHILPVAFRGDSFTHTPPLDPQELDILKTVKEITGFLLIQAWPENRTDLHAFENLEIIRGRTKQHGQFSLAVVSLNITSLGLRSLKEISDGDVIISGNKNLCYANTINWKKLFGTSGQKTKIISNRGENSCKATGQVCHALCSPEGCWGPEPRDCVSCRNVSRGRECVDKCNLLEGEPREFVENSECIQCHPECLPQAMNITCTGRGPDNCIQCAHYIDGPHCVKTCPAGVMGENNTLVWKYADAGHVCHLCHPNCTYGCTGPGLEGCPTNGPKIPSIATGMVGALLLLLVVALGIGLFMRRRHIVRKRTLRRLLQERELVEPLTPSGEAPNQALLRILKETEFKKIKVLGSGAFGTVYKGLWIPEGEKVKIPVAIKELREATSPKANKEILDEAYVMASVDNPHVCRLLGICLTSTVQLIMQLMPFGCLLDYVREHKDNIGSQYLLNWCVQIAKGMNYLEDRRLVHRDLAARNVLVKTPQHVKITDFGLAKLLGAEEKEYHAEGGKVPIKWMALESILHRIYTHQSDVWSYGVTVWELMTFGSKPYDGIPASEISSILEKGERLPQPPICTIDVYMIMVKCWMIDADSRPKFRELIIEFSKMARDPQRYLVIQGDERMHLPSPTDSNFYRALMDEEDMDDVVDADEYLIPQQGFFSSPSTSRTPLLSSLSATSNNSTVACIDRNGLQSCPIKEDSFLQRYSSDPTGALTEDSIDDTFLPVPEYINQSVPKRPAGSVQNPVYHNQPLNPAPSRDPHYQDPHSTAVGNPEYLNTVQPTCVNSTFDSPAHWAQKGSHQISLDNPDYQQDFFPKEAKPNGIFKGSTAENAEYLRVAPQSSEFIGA

| Structure (SMILES) | Potency | activity change, negative = inhibition [%] |
| --- | --- | --- |
| Cc1ccc2nc(=O)c(NNc3ccccc3)cnc2c1 | 355 nM (active) | – |
| Cn1nc(-c2ccc(Cl)cc2)nc2c(=O)n(C)c(=O)nc1-2 | – | 4.21 |
| N#C/C(=C(/N)Sc1ccc(N)cc1)c1ccccc1C(F)(F)F | inactive | – |
| COc1ccc(C(=O)c2ccc(Cl)c([N+](=O)[O-])c2)cc1 | – | -4.67 |
| CS(=O)(=O)CCNCc1nc(-c2ccc3ncnc(Nc4ccc(OCc5cccc(F)c5)c(Cl)c4)c3c2)cs1 | – | -6.15 |
| O=C(Nc1nc(-c2ccccc2)cs1)c1ccc(N2CCOCC2)c([N+](=O)[O-])c1 | – | -3.77 |
| CCn1c(=O)c2[nH]c(-c3ccccc3)nc2n(CC)c1=O | – | -2.65 |
| Cn1c(=O)[nH]c2nnc(-c3ccc(Cl)c(Cl)c3)nc2c1=O | – | 2.61 |
| Fc1ccc(Nc2ncnc3sc4c(c23)CCC4)cc1F | – | -2.3 |
| Cc1ccc(NNc2c(C)nc3ccccc3nc2=O)cc1 | – | -13.2 |
| Cc1nc2ccccc2nc(=O)c1NNc1ccccc1 | 316 nM (active) | – |
| CCN(CC)CCC(=O)Nc1cccc2c1C(=O)c1ccccc1C2=O | – | -1.03 |
